Data on 21 molecules can be found in PubChem BioAssay (NCATS).

The nature of test [1]: Primary qHTS for inhibitors of SARS-S pseudo-typed particle cell entry (AID 1479145). Further: nearly all actives have a fitted effect of over 45% in size. On activity change, negative = inhibition: on the % scale 0 is the no-effect control and ±100 the full control effect. To be noted: outcome: dose series up to 57.1 µM unless noted. A general note: In qHTS, concentration-response curves come from the screen itself.
A short description of test [2]: Primary qHTS for Huh7 cytotoxicity: counterscreen for inhibitors of MERS-S pseudotyped particle cell entry (AID 1479147). On activity change, negative = cytotoxicity: on the % scale 0 is the no-effect control and ±100 the full control effect. To be noted: outcome: dose series up to 57.1 µM unless noted.
Test [3] is described as follows: Primary qHTS for inhibitors of MERS-S pseudo-typed particle cell entry (AID 1479149). Further: nearly all actives have a fitted effect of over 60% in size. To be noted: outcome: dose series up to 57.1 µM unless noted.
Test [4] can be described thus: Primary qHTS for Vero E6 cytotoxicity: counterscreen for inhibitors of SARS-S pseudo-typed particle cell entry (AID 1479150). On activity change, negative = cytotoxicity: on the % scale 0 is the no-effect control and ±100 the full control effect. The settings on record: outcome: dose series up to 57.1 µM unless noted.
A short description of test [5]: Cytotoxicity counterscreen for inhibitors of SARS-CoV-2 cell entry (AID 1645845). Further: nearly all actives have a fitted effect of over 50% in size. On activity change, negative = cytotoxicity: on the % scale 0 is the no-effect control and ±100 the full control effect. To be noted: outcome: dose series up to 57.1 µM unless noted. Summed up:
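Counterscreen run in the same HEK293-ACE2 line as the pseudotyped-particle entry assay, without particles. Viability after 48 h at 37 C was read as ATP luminescence, scaled between cell-containing and cell-free wells.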
In general terms: The purpose of a counterscreen is to sort out artefacts and off-target activity.

A short description of test [6]: Primary qHTS to identify inhibitors of SARS-CoV-2 cell entry (AID 1645846). Further: nearly all actives have a fitted effect of over 45% in size. To be noted: SARS-CoV-2 pseudovirus cell entry assay, luminescence; activity change, negative = inhibition: at 57.1 µM (top of the series) unless noted. Summed up: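 Using luciferase-reporting pseudoviruses carrying Wuhan-Hu-1 spike, the screen tracks entry into stably ACE2-expressing cells over 48 hr. Activity is expressed relative to spike particles versus particles lacking any fusion protein.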

Each structure is given as a SMILES string. Inconclusive results are not listed. The source made the active and inactive calls. The call rests on the fitted dose curve. Numbered stars: 1 amine (or outer) side, 2 acyl side, 3 side chain; on linkers, the order of the positions; unused ones are H or OH. Bridge positions count the residues as written; N and C are the ends. Square brackets hold non-standard residues; d marks the D form. Peptide text beside a SMILES is read from it. * marks the point of attachment. X6 = NC1=N[C@@H](O)C[C@H]([C@H](N[*:1])C(=O)[*:2])N1; ΔAla(Z-3-ureido) = NC(=O)N/C=C(\N)C(=O)O; β3hOrn = NCCC[C@H](N)CC(=O)*; Dap = NC[C@H](N)C(=O)O

`CCCCCCCCCCCCCCCCOc1nc2ccc(C)cc2c(=O)o1`: the Potency entry in test [1], in test [2], in test [3], in test [4] and in test [5] was “inactive” throughout. The activity change, negative = inhibition in test [6] was -28.4%.
As to `NCCC[C@H](N)CC(=O)N[C@H]1CNC(=O)[C@H]([C@H]2C[C@H](O)N=C(N)N2)NC(=O)/C(=C/NC(N)=O)NC(=O)[C@H](CO)NC(=O)[C@H](CO)NC1=O` (β3hOrn-[Dap]SS[ΔAla(Z-3-ureido)][X6]; lactam 1-C), the Potency result in test [1], in test [2], in test [3], in test [4], in test [5] and in test [6] was “inactive” each time.
As to `CC(=O)[O][Al][O]C(C)=O`, the figures for the activity change, negative = inhibition in test [1] and in test [6] were -39.3% [at 11.4 µM] (inactive) and -37.2% [at 11.3 µM], respectively. In addition, the values for the outcome in test [2], in test [3] and in test [5] were “inactive [at 11.4 µM]”, “inactive [at 11.4 µM]” and “inactive [at 11.3 µM]”, respectively. In addition, the activity change, negative = cytotoxicity in test [4] is -2.68% [at 11.4 µM] (inactive).
For `O=C1O[C@H]2[C@H](OC(O)[C@@H]2O)[C@@H]1O` (stereo partly specified), the Potency result in test [1], in test [2], in test [3], in test [4], in test [5] and in test [6] was “inactive” in each case.
In the case of `Oc1c(Br)cc(Br)cc1CNC1CCC(O)CC1` (stereo unspecified), the Potency entry in test [1], in test [2], in test [3], in test [4] and in test [5] was “inactive” throughout. Besides, the activity change, negative = inhibition in test [6] is -15.3%.
`NC(=O)OCC(O)COc1ccc(Cl)cc1` (stereo unspecified): the Potency result in test [1], in test [2], in test [3], in test [4], in test [5] and in test [6] was “inactive” each time.
As for `NC(=O)C1CCCN1C(=O)C(Cc1cnc[nH]1)NC(=O)C1CCC(=O)N1` (stereo unspecified), the Potency entry in test [1], in test [2], in test [3], in test [4], in test [5] and in test [6] was “inactive” in each case.
In the case of `CC(C)(C)NCC(O)CSc1nc(-c2ccc(C(N)=O)s2)cs1` (stereo unspecified), the Potency entry in test [1], in test [2], in test [3], in test [4] and in test [5] was “inactive” in each case. In test [6], the activity change, negative = inhibition is -22.9%.
On to `CCC(=O)NC[C@@H]1C[C@H]1c1cccc2c1CCO2`, for which the Potency entry in test [1], in test [2], in test [3], in test [4] and in test [5] was “inactive” each time. In test [6], the activity change, negative = inhibition was -21.9%.
Turning to `C=C(C)CNc1ccc(C(C)C(=O)O)cc1` (stereo unspecified), the Potency result in test [1], in test [2], in test [3], in test [4] and in test [5] was “inactive” throughout. The activity change, negative = inhibition in test [6] is -20.2%.
For `CCCCCCCCCCCCCCCCCC(=O)[O][Al]`, the activity change, negative = inhibition in test [1] is -36% [at 5.34 µM] (inactive). In addition, the activity change, negative = cytotoxicity in test [2] is -3.61% [at 5.34 µM] (inactive); in test [4], -0.388% [at 5.34 µM] (inactive); in test [5] it was 0.759% [at 5.25 µM] (inactive). In addition, the outcome in test [3] is “inactive [at 5.34 µM]”; in test [6], “inactive [at 5.25 µM]”.
Take `O=C1C(c2[nH]c3ccc(S(=O)(=O)O)cc3c2O)=Nc2ccc(S(=O)(=O)O)cc21`: the Potency entry in test [1], in test [2], in test [3], in test [4] and in test [5] was “inactive” in each case. Moreover, the activity change, negative = inhibition in test [6] was -23%.
Regarding `CCCC[C@H](C)C[C@H](O)/C=C/[C@H]1[C@H](O)CC(=O)[C@@H]1CCCC/C=C/C(=O)O`, the Potency result in test [1], in test [2], in test [3], in test [4] and in test [5] was “inactive” throughout. Further, the activity change, negative = inhibition in test [6] was -18.9%.
`O=C[C@H](O)[C@@H](O)[C@H](O)[C@H](O)CO`: the Potency entry in test [1], in test [2], in test [3], in test [4], in test [5] and in test [6] was “inactive” throughout.
For `COC(=O)CCC[N+](C)(C)C`, the Potency result in test [1], in test [2], in test [3], in test [4] and in test [5] was “inactive” throughout. For the same molecule, the activity change, negative = inhibition in test [6] is -38.5%.
With `O=S(=O)(O)CC(S)CS` (stereo unspecified), the Potency result in test [1], in test [2], in test [3], in test [4], in test [5] and in test [6] was “inactive” each time.
Regarding `Cc1cc(=O)c(C(=O)N[C@@H](C(=O)N[C@@H]2C(=O)N3C(C(=O)O)=C(CSc4nnnn4C)CS[C@H]23)c2ccc(O)cc2)c[nH]1`, the Potency result in test [1], in test [2], in test [3], in test [4] and in test [5] was “inactive” in each case. Also, in test [6], the activity change, negative = inhibition was -20.7%.
Regarding `COc1cc2c(cc1OC)[C@@H](Cc1cc(OC)c(OC)c(OC)c1)[N+](C)(CCCOC(=O)CC/C=C/CCC(=O)OCCC[N+]1(C)CCc3cc(OC)c(OC)cc3[C@H]1Cc1cc(OC)c(OC)c(OC)c1)CC2` (stereo partly specified), the Potency entry in test [1], in test [2], in test [3], in test [4] and in test [5] was “inactive” each time. In test [6], the activity change, negative = inhibition was -24%.
With `CN1CC(O)c2cc(N=NC(N)=O)c(O)cc21` (stereo unspecified), the Potency entry in test [1], in test [2], in test [3], in test [4] and in test [5] was “inactive” in each case. Further, in test [6], the activity change, negative = inhibition was -20%.
For `CC(C(=O)O)c1ccc(C2CCCCC2)c2ccccc12` (stereo unspecified), the Potency result in test [1], in test [2], in test [3], in test [4] and in test [5] was “inactive” throughout. For the same molecule, in test [6], the activity change, negative = inhibition is -4.82%.
As to `CN(CCCCCCN(C)C(=O)Oc1ccc[n+](C)c1)C(=O)Oc1ccc[n+](C)c1`, the Potency entry in test [1], in test [2], in test [3], in test [4] and in test [5] was “inactive” each time. In test [6], the activity change, negative = inhibition is -28.5%.
